# High-throughput results deposited in PubChem BioAssay by NMMLSC.
# Autofluor counter – compound fluorescence in toxin protease inhibitor counterscreen; compound autofluorescence counterscreen, microsphere flow cytometry; hits give high values; fluorescence intensity (test concentration not listed); 360,000 compounds, 3.1% hits; in the data active = fluorescence intensity above about 16000; inconclusive = no clear call, values can overlap the other calls
# Anthrax LF inh2 – Bacillus anthracis LF protease inhibitors, primary screen, biochemical, multiplex microsphere, MLPCN library. Lethal factor (Bacillus anthracis), P15917. inhibition, % at 10 µM. multiplex microsphere protease cleavage assay. 360,000 compounds, 0.12% hits; also: plate controls were buffer without enzyme for full effect and enzyme alone for no effect
# BoNT-F LC inh – BoNT/F light chain protease inhibitors, primary screen, biochemical, flow cytometry, MLPCN library; inhibition, % at 10 µM; 360,000 compounds, 0.22% hits; AID 588497, 2011; Multiplex microsphere protease cleavage assay; Botulinum neurotoxin type F light chain protease (Clostridium botulinum); in the data active = inhibition above about 35%, passing the limit was not always enough; inconclusive = no clear call, values can overlap the other calls; also: plate controls were buffer without enzyme for full effect and enzyme alone for no effect
# BoNT A protease – BoNT/A light chain protease inhibitors, primary screen, biochemical, flow cytometry, MLPCN library; inhibition, % at 10 µM; Botulinum neurotoxin type A light chain protease (Clostridium botulinum A str. ATCC 3502); 360,000 compounds, 0.17% hits; multiplex microsphere protease substrate cleavage; AID 588499, 2011; also: plate controls were buffer without enzyme for full effect and enzyme alone for no effect
# Numbers without * were called inactive; u = inconclusive; x = not tested or not shown. A selection: hits, their analogues and other compounds. The true share with any hit is near 3.5%. Rule as the data show it, unless noted: active = inhibition above about 30%; inconclusive = no clear call, values can overlap the other calls; inactive = below that.
SMILES,Autofluor counter,Anthrax LF inh2,BoNT-F LC inh,BoNT A protease
CCOC(=O)c1ncn2c1C(=O)OC2(C)C,19113*,1,2,u
CCOC(=O)Cn1c(CN(Cc2ccccc2)Cc2ccccc2)nc2c1c(=O)n(C)c(=O)n2C,20766*,-9,4,3
CCn1c(SCC(=O)NNC(=O)c2ccccc2)nnc1-c1ccncc1,22311*,-3,-3,u
CC1CCCCC1NC(=O)CCn1c(=O)oc2ccccc21 (configuration not stated),10700,4,20,1
COc1ccc(-n2nc(C(=O)NCC(=O)NCc3ccco3)c3ccccc3c2=O)cc1,5918,-2,-4,0
CCOc1ccc(N(C(C)C(=O)N2CCCCCC2)S(C)(=O)=O)cc1 (configuration not stated),3882,-1,0,-1
COc1cccc(CNc2nc(NC(C)C)nc3ccsc23)c1,3791,-7,-2,-1
COc1cccc(N2CCN(C3CCCC(C)C3)CC2)c1 (configuration not stated),24685*,-7,-4,-4
O=C(Cc1nnc(NC(=O)c2cccc([N+](=O)[O-])c2)s1)NCc1ccccc1,4247,2,8,2
CCC/C=C/c1ccc(CN2C(C)C(=O)N(Cc3cn(CCC4OCCCO4)nn3)CCS2(=O)=O)cc1 (configuration not stated),3001,-3,-2,0
O=C1c2ccccc2S(=O)(=O)N1CC(O)Cn1ccc2ccccc21 (configuration not stated),22501*,29,25,156*
Cc1ccc(S(=O)(=O)Nc2ccccc2C(N)=O)cc1,17497*,-1,-12,-2
Cc1nnc(SCC(=O)Nc2nc(C(C)(C)C)cs2)s1,21050*,1,-3,u
Nn1cnc2cc3ccccc3cc2c1=O,5284,x,4,1
C=CCSc1nc(O)c(CC)c(=O)n1C(C)CC (configuration not stated),24804*,-4,-6,u
O=C(CSc1ncn[nH]1)Nc1ccccc1-c1ccccc1,6683,11,8,3
CCn1c(CC(=O)Nc2ccccc2)nnc1SCC(=O)Nc1ccccc1C(=O)OC,8539,-10,-6,0
CCCN1C(=O)c2cccc3c(N4CCCCC4)ccc(c23)C1=O,4642,14,11,32*
Cc1ccc(C(=O)Nn2c(C)nc3ccccc3c2=O)cc1C,3823,13,-23,-2
C/C(N)=C(/C#N)C(=O)COC(=O)c1ccc(OCC2CCCO2)cc1 (configuration not stated),4032,3,15,3
O=C(COC(=O)CNC(=O)C12CC3CC(CC(C3)C1)C2)Nc1ccccc1,19773*,-16,11,u
O=C(c1cc2ccccc2oc1=O)N1CCN(S(=O)(=O)c2ccccc2)CC1,5458,2,-8,-2
CCOC(=O)c1sc(NC(=O)CSc2nnc(C)s2)c(C(=O)OCC)c1C,22787*,0,2,1
Cc1cc(C)c2c(c1)-c1cc(C)nn1C(c1ccc3c(c1)OCO3)N2 (configuration not stated),24496*,0,-9,u
O=C(O)c1ccccc1OCCOc1ccccc1C(=O)O,4474,-1,4,0
SMILES,Autofluor counter,Anthrax LF inh2,BoNT-F LC inh,BoNT A protease
CCOC(=O)CSc1cn2c(n1)CCC2,24514*,-3,-5,-4
c1csc(CN2CCOCC2)c1,9556,-8,-30,-6
O=C(Nc1ccc(Cl)cc1C(=O)NCC1CCCO1)c1ccco1 (configuration not stated),23431*,1,-3,-2
O=C1Nc2ccccc2N=C(c2ccccc2)C1N(C(=O)c1ccnc2ccccc12)c1ccccc1 (configuration not stated),4190,9,-4,0
CCOC(=O)C1=C(CSCC(=O)OC)NC(=O)NC1c1cc(C)ccc1C (configuration not stated),22020*,-9,2,2
Oc1ccc(C[C@H]2CN([C@@H](Cc3cccc(O)c3)CN3CCC[C@@H]3CN3C(=S)NC[C@@H]3Cc3ccccc3)C(=S)N2CC2CCCCC2)cc1,6793,0,1,0
Cc1noc(C)c1C(=O)OC(C(=O)NC1CCCC1)c1ccc(F)cc1 (configuration not stated),22114*,-1,-6,-5
COC(=O)c1cc(NC(=O)CC2NC3CCCCC3NC2=O)cc(C(=O)OC)c1 (configuration not stated),22818*,-9,-2,1
N#CCCN1CCN(C(=S)c2ccc(-c3ccc(Cl)cc3)o2)CC1,20131*,11,0,u
CCCNC(=O)C1(C)CCN(Cc2ccc(OCc3ccccc3)cc2)C1 (configuration not stated),3900,2,-2,0
CCSc1ccccc1C(=O)N1CCCC1,23440*,-1,-6,-2
Cc1ccc(S(=O)(=O)c2cc3c(=O)n4ccccc4nc3n(C)c2=N)cc1,18992*,-6,5,5
Cc1n[nH]c2ccc(Br)cc2c1=O,2849,-3,0,0
O=C1Nc2ccccc2/C1=C\c1cccn1-c1ccc(OC(F)(F)F)cc1,24253*,-5,-6,-2
Cc1ccc(-c2noc(CSc3nnc(-c4ccncc4)n3-c3ccc(C)cc3)n2)cc1,24919*,0,-11,-7
O=[N+]([O-])c1ccc(O)c(/C=N/NC2=NS(=O)(=O)c3ccccc32)c1,2644,1,41*,6
Cc1[nH]n(-c2ccccc2)c(=O)c1N=Nc1cccc([N+](=O)[O-])c1,4038,-8,42*,-2
Cc1cccc(NC(=O)C2C(C(=O)O)C3C=CC2C32CC2)c1C (configuration not stated),5639,7,2,0
FC(F)Sc1nnc(-c2cccs2)n1-c1ccccc1,19168*,2,1,1
Cc1ccc(S(=O)(=O)CC(C)N2CCOCC2)c(S(=O)(=O)CC(C)N2CCOCC2)c1 (configuration not stated),23181*,2,-3,0
CCOc1ccc2[nH]cc(-c3csc(N)n3)c2c1,2613,u,u,u
CC[C@]12c3[nH]c4ccc(Cl)cc4c3CCN1C(=O)[C@@H](CC(=O)NCCC1=CCCCC1)C[C@@H]2C(=O)N1CCN(C(=O)c2ccco2)CC1,3341,-3,-4,0
O=[N+]([O-])c1c(Nc2ccc(O)cc2)cc(Cl)c2nonc12,3989,-16,u,-8
O=C(NCc1ccccc1)c1cccc(COc2cccc(Cl)c2)c1,4567,-1,14,0
COCCn1c(C2CCCCC2)nc2sc3ccccc3c(=O)c2c1=O,22628*,1,3,2
SMILES,Autofluor counter,Anthrax LF inh2,BoNT-F LC inh,BoNT A protease
COc1ccc(CC(=O)NC(C)c2nnc(SCCOc3ccc(OC)cc3)n2C)cc1 (configuration not stated),16217*,4,2,0
Cc1cc(C(=O)N2CCN(Cc3ccc4c(c3)OCO4)CC2)on1,5346,-1,-6,0
C=CCn1c(Cn2c(-c3cnccn3)nc3ccccc32)nc2ccccc21,4334,2,8,0
CCOC(=O)Nc1cccc(OCC(=O)Nc2ccccc2OCC)c1,22734*,-3,-2,-1
CN(C)CCP(=O)(c1ccccc1)c1ccccc1,4913,-5,-13,-7
Cc1ccc(C)c2[nH]c(=O)c(CN(Cc3ccco3)S(=O)(=O)c3ccc4c(c3)OCCO4)cc12,22529*,-2,5,3
